Experimental data published in PubChem BioAssay (Tox21).
A number with no mark means an inactive call. Inconclusive results are not listed. Where a call stands in place of a potency, no number is given. Activity calls are given as the source filed them. Calls follow the shape of the dose curve; as a rule, active = well fitted curve in the direction sought with a large enough effect in the repeat runs; inconclusive = weak or mixed curves; inactive = no such curve, though single readings can be large; an effect the other way counts as inactive or inconclusive.

Tests used:
[1] = Human pregnane X receptor (PXR) small molecule agonists, qHTS cell viability counter screen (AID 1346977); details: PXR-Luc HepG2 viability, CellTiter-Fluor, 24 h; series mostly up to 92.4 µM; also: nearly all actives have a fitted effect of over 50% in size; also: potency is read from the fitted curve at half-maximal effect
Outline: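 PXR-Luc HepG2 cells in medium with 5% charcoal-stripped FBS were pre-incubated 5hr, then exposed to compounds for 24hr at 37C. Viability was read in the same wells by CellTiter-Fluor fluorescence, reagent added after 23hr with a 1hr incubation.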

[2] = Caspase-3/7 induction in HepG2 cells by small molecules, qHTS assay (AID 1346978); details: HepG2 caspase-3/7 activation, Caspase-Glo luminescence, 17 h; series mostly up to 92.4 µM; also: nearly all actives have a fitted effect of over 15% in size
Outline: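 Caspase-3/7 induction was measured by Caspase-Glo 3/7 luminescence (30 min, room temperature) after a 17 hr compound exposure of wild-type HepG2 cells seeded at 2,000 per well and pre-incubated 5 hr.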

[3] = Caspase-3/7 induction in CHO-K1 cells by small molecules, qHTS assay (AID 1346980); details: CHO-K1 caspase-3/7 induction, Caspase-Glo luminescence, 17 h; series mostly up to 92.4 µM; also: nearly all actives have a fitted effect of over 15% in size
Outline: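 Luminescent Caspase-Glo 3/7 read (30min, room temperature) quantified apoptosis induction. Cells were wild-type CHO-K1, treated with compound for 17hr at 37 C and 5% CO2.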

[4] = Caspase-3/7 induction in HepG2 cells by small molecules, qHTS cell viability counter screen (AID 1346981); details: CellTiter-Fluor fluorescence, 17 h; series mostly up to 92.4 µM; also: nearly all actives have a fitted effect of over 30% in size; also: potency is read from the fitted curve at half-maximal effect
Outline: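 Wild-type HepG2 cells, 2,000/well, settled 5 hr at 37 C, 5% CO2 before compound addition. Viability read by CellTiter-Fluor fluorescence, reagent added after 16 hr compound exposure, then 1 hr at 37C, in the same wells as the caspase read.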

[5] = target: Nuclear receptor subfamily 1 group I member 2 (Rattus norvegicus) (UniProt Q9R1A7); experiment: Rat pregnane X receptor (rPXR) activation by small molecules, qHTS assay (AID 1346983); details: rPXR luciferase reporter cells, One-Glo luminescence, 24 h; max activation: stronger effect = higher value; also: nearly all actives have a fitted effect of over 20% in size
Sequence of Nuclear receptor subfamily 1 group I member 2 (Rattus norvegicus) (Q9R1A7 whole entry, looked up): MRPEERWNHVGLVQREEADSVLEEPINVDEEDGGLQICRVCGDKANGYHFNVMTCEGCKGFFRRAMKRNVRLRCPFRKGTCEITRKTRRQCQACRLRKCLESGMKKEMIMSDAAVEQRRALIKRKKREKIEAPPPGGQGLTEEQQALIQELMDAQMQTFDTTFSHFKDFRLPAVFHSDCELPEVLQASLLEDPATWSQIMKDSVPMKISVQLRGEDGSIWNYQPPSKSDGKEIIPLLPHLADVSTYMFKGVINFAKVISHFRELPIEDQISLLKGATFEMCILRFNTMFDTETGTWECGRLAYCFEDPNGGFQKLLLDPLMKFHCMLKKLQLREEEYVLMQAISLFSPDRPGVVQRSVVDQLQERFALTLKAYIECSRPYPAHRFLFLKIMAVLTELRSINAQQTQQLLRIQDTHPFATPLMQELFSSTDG
Outline: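 Luminescent readout (One-Glo luciferase, 30 min room temperature) followed 24 hr compound treatment at 37 C of rPXR cells plated 2,000 per well and preincubated 5hr; qHTS format with compounds delivered in DMSO.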

[6] = target: Voltage-gated inwardly rectifying potassium channel KCNH2 (Homo sapiens) (UniProt Q12809); experiment: Human Ether-a-go-go-Related Gene (hERG) channel small molecule antagonists: fluorescence cell-based qHTS assay (AID 1671200); details: hERG-U2OS cells, FluxOR thallium flux fluorescence; series mostly up to 76.8 µM; also: nearly all actives have a fitted effect of over 50% in size; also: potency is read from the fitted curve at half-maximal effect
Sequence of Voltage-gated inwardly rectifying potassium channel KCNH2 (Homo sapiens) (Q12809 whole entry, looked up): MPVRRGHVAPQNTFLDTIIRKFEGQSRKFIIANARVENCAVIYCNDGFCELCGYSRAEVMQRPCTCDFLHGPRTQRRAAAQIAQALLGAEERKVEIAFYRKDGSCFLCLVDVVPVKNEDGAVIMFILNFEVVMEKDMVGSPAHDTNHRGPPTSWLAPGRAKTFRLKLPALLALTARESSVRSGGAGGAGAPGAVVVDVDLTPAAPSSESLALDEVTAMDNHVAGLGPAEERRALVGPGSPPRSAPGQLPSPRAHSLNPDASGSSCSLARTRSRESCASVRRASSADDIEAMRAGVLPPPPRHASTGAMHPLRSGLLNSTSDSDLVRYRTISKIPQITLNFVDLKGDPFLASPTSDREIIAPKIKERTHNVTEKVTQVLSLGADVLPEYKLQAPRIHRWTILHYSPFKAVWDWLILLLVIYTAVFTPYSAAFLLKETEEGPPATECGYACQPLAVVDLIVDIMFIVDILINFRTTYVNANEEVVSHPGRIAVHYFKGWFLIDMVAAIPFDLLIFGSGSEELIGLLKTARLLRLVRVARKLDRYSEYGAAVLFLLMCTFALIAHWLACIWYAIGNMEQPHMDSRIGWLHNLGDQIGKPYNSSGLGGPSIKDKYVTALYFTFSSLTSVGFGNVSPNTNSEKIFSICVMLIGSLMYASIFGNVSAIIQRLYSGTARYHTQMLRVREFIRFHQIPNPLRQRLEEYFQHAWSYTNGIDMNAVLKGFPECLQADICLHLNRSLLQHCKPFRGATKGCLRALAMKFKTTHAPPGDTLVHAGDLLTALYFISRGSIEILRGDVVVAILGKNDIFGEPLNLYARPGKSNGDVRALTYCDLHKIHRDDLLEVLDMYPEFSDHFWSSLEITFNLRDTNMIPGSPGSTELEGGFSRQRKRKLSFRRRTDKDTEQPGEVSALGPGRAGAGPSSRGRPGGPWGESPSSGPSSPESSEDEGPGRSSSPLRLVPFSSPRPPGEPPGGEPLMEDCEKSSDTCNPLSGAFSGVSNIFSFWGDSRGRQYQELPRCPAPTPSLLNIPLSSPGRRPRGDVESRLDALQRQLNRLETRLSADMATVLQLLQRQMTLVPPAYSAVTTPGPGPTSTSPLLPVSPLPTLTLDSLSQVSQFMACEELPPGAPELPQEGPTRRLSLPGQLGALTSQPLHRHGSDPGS
Outline: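 U2OS cells expressing the channel were plated at 1000 cells/well, incubated overnight at 37 C, then loaded with FluxOR II thallium-sensitive dye for 1 h at room temperature in the dark, with a further 10 min at room temperature before stimulation.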

[7] = Caspase-3/7 induction in CHO-K1 cells by small molecules, qHTS cell viability counter screen (AID 1346979); details: CellTiter-Fluor fluorescence, 17 h; series mostly up to 92.4 µM; also: nearly all actives have a fitted effect of over 35% in size; also: potency is read from the fitted curve at half-maximal effect
Outline: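 Wild-type CHO-K1 cells were seeded at 1,500 per well, rested 5hr at 37 C, then exposed to compounds in DMSO. After 16hr, CellTiter-Fluor reagent was added and fluorescence read 1hr later as the viability measure.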

[8] = target: Nuclear receptor subfamily 1 group I member 2 (Homo sapiens) (UniProt O75469); experiment: Human pregnane X receptor (PXR) small molecule agonists, qHTS assay (AID 1346982); details: PXR-Luc HepG2, CYP3A4 luciferase reporter, 24 h; series mostly up to 92.4 µM; also: nearly all actives have a fitted effect of over 35% in size; also: potency is read from the fitted curve at half-maximal effect
Sequence of Nuclear receptor subfamily 1 group I member 2 (Homo sapiens) (O75469 whole entry, looked up): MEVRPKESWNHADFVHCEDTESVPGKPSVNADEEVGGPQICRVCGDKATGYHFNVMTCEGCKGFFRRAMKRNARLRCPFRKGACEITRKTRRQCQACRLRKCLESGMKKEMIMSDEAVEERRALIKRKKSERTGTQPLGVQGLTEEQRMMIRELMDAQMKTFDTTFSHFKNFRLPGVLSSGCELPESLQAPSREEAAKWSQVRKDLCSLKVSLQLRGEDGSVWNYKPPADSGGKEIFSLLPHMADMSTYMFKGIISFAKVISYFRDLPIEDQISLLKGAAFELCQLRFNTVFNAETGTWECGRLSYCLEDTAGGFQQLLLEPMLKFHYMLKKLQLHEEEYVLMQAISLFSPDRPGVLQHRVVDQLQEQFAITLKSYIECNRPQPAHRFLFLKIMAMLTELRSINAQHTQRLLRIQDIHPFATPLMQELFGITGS
Outline: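 PXR-Luc HepG2 reporter cells (CYP3A4-driven luciferase) in 5% charcoal-stripped FBS medium, plated 5 h before compound addition, then treated 24 h at 37C. Luciferase read by ONE-Glo luminescence after 30 min at room temperature.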

[9] = target: Nuclear receptor subfamily 1 group I member 2 (Homo sapiens) (UniProt O75469); experiment: CYP3A4 induction through human pregnane X receptor (PXR) by small molecules, qHTS assay (AID 1346984); details: DPX-2 HepG2 PXR, CYP3A4-luciferin luminescence, 24 h; series mostly up to 46.1 µM; also: nearly all actives have a fitted effect of over 40% in size
Outline: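 DPX-2 HepG2 cells carrying a PXR response element and CYP3A4-promoter luciferase construct, treated with compounds 24 hr at 37C. Then P450-Glo CYP3A4 Luciferin-IPA substrate (3uM final) for 3 hr at 37C, One-Glo added, luminescence read.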

[10] = target: Nuclear receptor subfamily 1 group I member 2 (Homo sapiens) (UniProt O75469); experiment: Human pregnane X receptor (PXR) activation by small molecules, qHTS assay (AID 1346985); details: DPX-2 HepG2 CYP3A4-luciferase, 24 h; series mostly up to 38.3 µM; also: nearly all actives have a fitted effect of over 40% in size
Outline: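 DPX-2 cells (HepG2 co-transfected with a PXR response element and a CYP3A4-promoter luciferase construct) were seeded at 2,000 per well, rested 5 hr at 37C, then exposed to DMSO-dissolved compounds for 24 hr. Activation was read as luciferase luminescence.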

[11] = target: Cytochrome P450 2D6 (Homo sapiens) (UniProt P10635); experiment: Cytochrome P450 Family 2 Subfamily D Member 6 (CYP2D6) small molecule antagonists: luciferase reporter qHTS assay (AID 1671196); details: P450-Glo CYP2D6 enzyme assay, luciferin luminescence, 1 h; series mostly up to 115 µM; also: nearly all actives have a fitted effect of over 50% in size; also: potency is read from the fitted curve at half-maximal effect
Sequence of Cytochrome P450 2D6 (Homo sapiens) (P10635 whole entry, looked up): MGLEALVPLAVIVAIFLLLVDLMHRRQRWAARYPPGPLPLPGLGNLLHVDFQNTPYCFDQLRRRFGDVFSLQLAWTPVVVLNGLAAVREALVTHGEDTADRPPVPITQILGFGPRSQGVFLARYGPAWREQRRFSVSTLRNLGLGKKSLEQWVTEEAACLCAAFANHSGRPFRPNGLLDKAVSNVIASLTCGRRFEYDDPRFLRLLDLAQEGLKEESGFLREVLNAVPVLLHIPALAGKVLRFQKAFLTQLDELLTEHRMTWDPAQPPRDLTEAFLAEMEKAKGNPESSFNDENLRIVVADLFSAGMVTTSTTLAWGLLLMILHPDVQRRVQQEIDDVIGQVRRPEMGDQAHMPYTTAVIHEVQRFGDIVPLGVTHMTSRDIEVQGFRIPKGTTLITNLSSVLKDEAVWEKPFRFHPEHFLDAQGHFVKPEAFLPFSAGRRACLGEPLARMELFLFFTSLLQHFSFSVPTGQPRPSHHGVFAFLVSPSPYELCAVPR
Outline: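 Cell-free P450-Glo system: CYP2D6 with proluciferin substrate was pre-incubated with compound for 10 min, then reacted with NADPH regeneration for 1 h at room temperature. Luciferin product was detected after 20 min, and data were reported as relative luminescence units.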

[12] = target: Cytochrome P450 2C19 (Homo sapiens) (UniProt P33261); experiment: Cytochrome P450 Family 2 Subfamily C Member 19 (CYP2C19) small molecule antagonists: luciferase reporter qHTS assay (AID 1671197); details: P450-Glo CYP2C19 enzyme, luciferin luminescence, 1 h; series mostly up to 115 µM; also: nearly all actives have a fitted effect of over 65% in size; also: potency is read from the fitted curve at half-maximal effect
Sequence of Cytochrome P450 2C19 (Homo sapiens) (P33261 whole entry, looked up): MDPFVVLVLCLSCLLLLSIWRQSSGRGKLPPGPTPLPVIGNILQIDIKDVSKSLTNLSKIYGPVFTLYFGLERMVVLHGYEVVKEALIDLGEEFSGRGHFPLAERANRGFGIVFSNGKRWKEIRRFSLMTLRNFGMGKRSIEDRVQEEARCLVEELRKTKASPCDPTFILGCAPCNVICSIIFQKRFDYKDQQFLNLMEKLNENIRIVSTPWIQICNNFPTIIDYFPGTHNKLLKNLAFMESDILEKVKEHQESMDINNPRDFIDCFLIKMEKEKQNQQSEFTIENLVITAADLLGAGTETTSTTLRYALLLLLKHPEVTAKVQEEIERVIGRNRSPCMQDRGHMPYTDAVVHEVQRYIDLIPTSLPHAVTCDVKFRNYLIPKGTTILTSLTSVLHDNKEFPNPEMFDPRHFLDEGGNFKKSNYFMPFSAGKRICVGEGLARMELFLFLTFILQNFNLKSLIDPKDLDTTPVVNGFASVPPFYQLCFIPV
Outline: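 Quantitative high-throughput screen of the Tox21 library using CYP2C19 with proluciferin substrate. Reaction: NADPH regeneration, 37C, 1 h, after 10 min compound preincubation at room temperature. Readout: luminescence.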

[13] = target: Cytochrome P450 3A4 (Homo sapiens) (UniProt P08684); experiment: Cytochrome P450 Family 3 Subfamily A Member 4 (CYP3A4) small molecule antagonists: luciferase reporter qHTS assay (AID 1671201); details: P450-Glo CYP3A4 enzyme, luciferin luminescence, 1 h; series mostly up to 115 µM; also: nearly all actives have a fitted effect of over 50% in size; also: potency is read from the fitted curve at half-maximal effect
Sequence of Cytochrome P450 3A4 (Homo sapiens) (P08684 whole entry, looked up): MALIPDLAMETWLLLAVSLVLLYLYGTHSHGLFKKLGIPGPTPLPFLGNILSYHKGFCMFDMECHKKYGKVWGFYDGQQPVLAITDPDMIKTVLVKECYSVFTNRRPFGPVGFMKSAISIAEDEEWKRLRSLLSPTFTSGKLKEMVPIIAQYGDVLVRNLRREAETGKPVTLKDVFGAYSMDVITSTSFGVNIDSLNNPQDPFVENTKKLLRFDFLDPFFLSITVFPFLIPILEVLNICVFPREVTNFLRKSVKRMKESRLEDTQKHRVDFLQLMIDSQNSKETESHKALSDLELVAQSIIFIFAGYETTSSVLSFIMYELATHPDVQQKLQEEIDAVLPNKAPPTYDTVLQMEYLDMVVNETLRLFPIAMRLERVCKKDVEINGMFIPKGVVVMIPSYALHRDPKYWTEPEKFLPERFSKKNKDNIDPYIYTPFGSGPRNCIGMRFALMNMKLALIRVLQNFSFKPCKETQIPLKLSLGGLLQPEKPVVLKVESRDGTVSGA
Outline: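 P450-Glo CYP3A4 system with proluciferin substrate; compounds preincubated 10 min RT with enzyme-substrate mix, then NADPH regeneration added for 1 h RT. Detection reagent 20 min, luminescence read as relative luminescence units.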

[14] = target: Cytochrome P450 2C9 (Homo sapiens) (UniProt P11712); experiment: Cytochrome P450 Family 2 Subfamily C Member 9 (CYP2C9) small molecule antagonists: luciferase reporter qHTS assay (AID 1671198); details: P450-Glo CYP2C9 enzyme assay, luciferin luminescence; series mostly up to 115 µM; also: nearly all actives have a fitted effect of over 50% in size; also: potency is read from the fitted curve at half-maximal effect
Sequence of Cytochrome P450 2C9 (Homo sapiens) (P11712 whole entry, looked up): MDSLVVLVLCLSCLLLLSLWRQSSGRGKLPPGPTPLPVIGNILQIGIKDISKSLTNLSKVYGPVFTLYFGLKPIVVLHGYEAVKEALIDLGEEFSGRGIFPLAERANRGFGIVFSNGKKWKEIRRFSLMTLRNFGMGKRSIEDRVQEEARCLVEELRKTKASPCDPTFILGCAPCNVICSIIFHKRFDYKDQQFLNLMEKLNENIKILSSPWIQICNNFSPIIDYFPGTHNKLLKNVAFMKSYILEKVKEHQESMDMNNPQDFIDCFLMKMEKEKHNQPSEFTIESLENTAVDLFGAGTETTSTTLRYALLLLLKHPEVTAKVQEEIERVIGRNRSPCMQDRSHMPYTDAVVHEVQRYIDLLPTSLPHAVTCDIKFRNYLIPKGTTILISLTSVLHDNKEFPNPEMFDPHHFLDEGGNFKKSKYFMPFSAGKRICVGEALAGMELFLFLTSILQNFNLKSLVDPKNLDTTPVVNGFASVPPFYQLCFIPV
Outline: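 Enzyme-substrate mix preincubated with compound 10 min at room temperature; reaction started with NADPH regeneration solution, 1 h 37C. Luminescent luciferin product read after 20 min detection reagent.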

[15] = target: Cytochrome P450 1A2 (Homo sapiens) (UniProt P05177); experiment: Cytochrome P450 Family 1 Subfamily A Member 2 (CYP1A2) small molecule antagonists: luciferase reporter qHTS assay (AID 1671199); details: P450-Glo CYP1A2 enzyme, luciferin luminescence, 1 h; series mostly up to 115 µM; also: nearly all actives have a fitted effect of over 50% in size; also: potency is read from the fitted curve at half-maximal effect
Sequence of Cytochrome P450 1A2 (Homo sapiens) (P05177 whole entry, looked up): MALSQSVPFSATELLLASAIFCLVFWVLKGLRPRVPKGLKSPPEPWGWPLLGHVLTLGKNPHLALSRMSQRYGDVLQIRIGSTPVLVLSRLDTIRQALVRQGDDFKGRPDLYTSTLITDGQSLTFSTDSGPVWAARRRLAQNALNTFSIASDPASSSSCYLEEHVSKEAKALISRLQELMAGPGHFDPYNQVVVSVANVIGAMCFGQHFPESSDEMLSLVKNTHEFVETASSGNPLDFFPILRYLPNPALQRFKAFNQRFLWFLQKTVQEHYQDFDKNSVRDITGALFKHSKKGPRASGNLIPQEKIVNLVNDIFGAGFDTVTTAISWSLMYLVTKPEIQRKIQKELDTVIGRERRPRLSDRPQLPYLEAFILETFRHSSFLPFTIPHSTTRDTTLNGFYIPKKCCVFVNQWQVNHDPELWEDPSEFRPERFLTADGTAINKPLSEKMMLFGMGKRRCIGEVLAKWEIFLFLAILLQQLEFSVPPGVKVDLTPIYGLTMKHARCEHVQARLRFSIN
Outline: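 P450-Glo CYP1A2 enzyme–proluciferin substrate mix with compound 10 min at room temperature, then NADPH regeneration 1 h at room temperature. Luciferin detection reagent added, luminescence read after 20 min; furafylline positive control.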

Row | Structure (SMILES) | Potency [1] | Potency [2] | outcome [3] | Potency [4] | max activation [5] | Potency [6] | Potency [7] | Potency [8] | Potency [9] | Potency [10] | Potency [11] | Potency [12] | Potency [13] | Potency [14] | Potency [15]
1 | O=C(O)CN1C(=O)c2cccc3cccc(c23)C1=O | inactive | inactive | inactive | inactive | -2.76% | inactive | – | – | – | – | – | – | – | – | –
2 | CC(C)(C)NCC(O)COc1cccc2c1C[C@H](O)[C@H](O)C2 (stereo partly specified) | – | inactive | inactive | inactive | -1.94% | inactive | inactive | inactive | inactive | inactive | inactive | inactive | inactive | – | –
3 | CCCCCc1ccco1 | inactive | – | inactive | inactive | – | inactive | – | – | – | – | – | 32.8 µM (active) | 23.2 µM (active) | 26 µM (active) | 36.8 µM (active)
4 | CSSc1ccoc1C | inactive | – | inactive | – | – | inactive | inactive | – | – | – | inactive | inactive | inactive | inactive | –
5 | Nc1cccc2c(N)cccc12 | 5.45 µM (active) | – | inactive | 61.1 µM (active) | – | inactive | – | 17.2 µM (active) | – | – | 2.38 µM (active) | 7.96 µM (active) | – | 9.2 µM (active) | 3.72 µM (active)
6 | O=C(O)c1cccc(Oc2ccccc2)c1 | inactive | – | inactive | – | – | inactive | – | inactive | – | – | inactive | inactive | inactive | – | inactive
7 | COC1CCC=CO1 (stereo unspecified) | – | inactive | inactive | inactive | – | inactive | inactive | inactive | – | – | inactive | inactive | – | inactive | inactive
8 | Cc1ccc(Nc2c(F)cccc2Cl)c(CC(=O)O)c1 | inactive | – | inactive | – | – | inactive | inactive | – | – | – | inactive | 8.71 µM (active) | inactive | 17.4 µM (active) | 12.3 µM (active)
9 | CCCCC(CC)COS(=O)(=O)O (stereo unspecified) | – | inactive | inactive | inactive | -1.14% | inactive | inactive | inactive | inactive | inactive | – | inactive | inactive | – | inactive
10 | CC(=O)OCCC(C)CC(C)(C)C (stereo unspecified) | inactive | – | inactive | inactive | – | inactive | – | inactive | – | – | 71 µM (active) | inactive | inactive | inactive | inactive
11 | CN(C)CC/C=C1\c2ccccc2Sc2ccc(Cl)cc21 | 29.8 µM (active) | – | inactive | – | 3.57% | 3.01 µM (active) | – | – | – | – | 2.75 µM (active) | – | – | inactive | 7.23 µM (active)
12 | COc1ccc(-c2cc(=S)ss2)cc1 | inactive | – | inactive | – | – | inactive | 29.8 µM (active) | – | – | – | – | 9.77 µM (active) | – | 12.3 µM (active) | 0.911 µM (active)
